High-throughput results from PubChem BioAssay.
The list is not random: actives were taken first. Their share in the collection is about 2.4%.
WRN helicase inh-1 – qHTS for Inhibitors of WRN Helicase. WRN helicase unwinding, fluorescent forked duplex, kinetic. AID 651768, 2012. Potency, µM (highest dose often 114 µM), for the others: at the top dose activity change, negative = inhibition, actives largely listed as inhibitors. 0.46% of 360,000 active; further: on the % scale 0 is the no-effect control and ±100 the full control effect; nearly all actives have a fitted effect of over 55% in size
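Kinetic fluorescence helicase assay: unwinding of a quenched forked DNA duplex (100 nM final) with 2 mM ATP final raises red fluorescence (525/598 nm). Compounds sat 15 min at room temperature with 20 nM WRN beforehand.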
POLB inh – qHTS Assay for Inhibitors of DNA Polymerase Beta; 1.3% of 340,000 active; Potency, µM (doses to about 114 µM), without a hit: at the top dose activity change, negative = inhibition, actives largely listed as inhibitors; Pol beta primer extension/strand displacement, fluorescence kinetic; further: on the % scale 0 is the no-effect control and ±100 the full control effect
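Reaction started by 50 nM substrate onto compound-treated Pol beta (10 nM, 15 min preincubation, room temperature); plates read at 0 min and 10 min. Normalized concentration-effect data fitted by four-parameter Hill equation.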
Pol kappa inh-1 – qHTS for Inhibitors of Polymerase Kappa; purified Pol kappa, fluorescent DNA synthesis assay, 10 min; Potency, µM (titrated, usually from 107 µM), inactives show at the highest dose activity, negative = inhibition, actives largely listed as inhibitors; 0.53% of 400,000 active; further: on the % scale 0 is the no-effect control and ±100 the full control effect
Target sequence (Q9UBT6 whole entry, looked up): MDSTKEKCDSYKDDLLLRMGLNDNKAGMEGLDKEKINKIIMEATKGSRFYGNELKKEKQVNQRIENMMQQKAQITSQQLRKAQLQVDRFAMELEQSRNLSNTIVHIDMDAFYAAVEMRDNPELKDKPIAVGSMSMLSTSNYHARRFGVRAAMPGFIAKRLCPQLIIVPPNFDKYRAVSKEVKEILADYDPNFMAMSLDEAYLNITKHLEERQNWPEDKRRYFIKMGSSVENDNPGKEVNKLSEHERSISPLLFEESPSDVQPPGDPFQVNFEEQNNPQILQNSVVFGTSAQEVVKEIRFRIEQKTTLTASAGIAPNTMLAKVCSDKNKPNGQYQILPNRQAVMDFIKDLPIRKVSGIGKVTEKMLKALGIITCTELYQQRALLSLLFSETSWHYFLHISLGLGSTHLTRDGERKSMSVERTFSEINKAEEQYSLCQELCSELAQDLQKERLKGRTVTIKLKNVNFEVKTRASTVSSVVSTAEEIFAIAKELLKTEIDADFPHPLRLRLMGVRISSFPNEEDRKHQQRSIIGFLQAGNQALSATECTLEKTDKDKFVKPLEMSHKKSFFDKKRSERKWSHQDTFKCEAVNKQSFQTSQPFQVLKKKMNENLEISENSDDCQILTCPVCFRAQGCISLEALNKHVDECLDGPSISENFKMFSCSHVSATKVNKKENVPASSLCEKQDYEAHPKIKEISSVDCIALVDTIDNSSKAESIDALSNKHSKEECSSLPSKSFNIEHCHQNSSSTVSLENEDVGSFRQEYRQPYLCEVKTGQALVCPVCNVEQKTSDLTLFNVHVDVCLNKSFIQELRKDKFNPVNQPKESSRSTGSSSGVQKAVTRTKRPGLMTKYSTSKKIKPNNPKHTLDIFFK
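Activity was followed as the change in fluorescence between reads at 0 and 10 min after starting the reaction with 50 nM substrate. Beforehand, 10 nM polymerase had been preincubated with compound for 15 min at room temperature.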
POLI inh – qHTS for Inhibitors of Polymerase Iota; Pol iota fluorescent replication assay, 10 min; DNA polymerase iota (Homo sapiens), Q9UNA4; Potency, µM (series often up to 115 µM), without a hit: at the highest dose activity, negative = inhibition, hits mostly inhibitors; 1% of 390,000 active
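Fluorescent replication assay read twice, at 0 min and 10 min after adding 50 nM (final) substrate. Enzyme (10 nM) and compounds were first incubated 15 min at room temperature; enzyme-free buffer wells were negative controls.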
Pol eta inh-1 – qHTS for Inhibitors of Polymerase Eta; DNA polymerase eta (Homo sapiens), Q9Y253; recombinant Pol eta, fluorescent DNA replication assay; Potency, µM (highest dose often 114 µM), without a hit: at the highest dose activity change, negative = inhibition, hits mostly inhibitors; 1.2% of 390,000 active; further: on the % scale 0 is the no-effect control and ±100 the full control effect
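Pol eta at 10 nM preincubated with compounds 15 min at room temperature; reaction started with fluorescent substrate (50 nM final) and read kinetically at 0 and 10 min.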
FEN1 inh-1 – qHTS Assay for the Inhibitors of Human Flap endonuclease 1 (FEN1); P39748; Potency, µM (series often up to 114 µM), for inactives: at the top dose activity change, negative = inhibition, actives largely listed as inhibitors; 0.35% of 390,000 active; Recombinant FEN1 flap cleavage, fluorescence, 15 min; further: on the % scale 0 is the no-effect control and ±100 the full control effect; nearly all actives have a fitted effect of over 65% in size
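FEN1 at 10 nM preincubated with compounds 15 min at room temperature, then flap DNA substrate added at 50 nM final. Signal read at 0 and 15 min; concentration-response fitted with four-parameter Hill equation.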
TbPGK inh – qHTS for inhibitors of Phosphogylcerate Kinase: Hit Validation Screen | 79% of 500 active | shares compounds with Pol kappa inh-1 | Potency, µM (highest dose often 57.5 µM), for inactives: top-dose activity change, negative = inhibition, usual class: inhibitors | TbPGK coupled GAPDH assay, Kinase-Glo luminescence; further: on the % scale 0 is the no-effect control and ±100 the full control effect; nearly all actives have a fitted effect of over 65% in size
Pol iota confirm – qHTS for Inhibitors of Polymerase Iota: Confirmatory Assay for Cherry-picked Compounds; shares compounds with Pol kappa inh-1; Pol iota primer extension, TAMRA/BHQ fluorescence; Potency, µM, most hits filed as inhibitors; 77% of 1,500 active; AID 720496, 2013
Pol kappa inh-2 – qHTS for Inhibitors of Polymerase Kappa: Confirmatory Assay for Cherry-picked Compounds; shares compounds with Pol eta inh-1; Potency, µM, hits mostly inhibitors; 76% of 920 active; purified Pol-kappa, fluorescent strand-displacement substrate; AID 720501, 2013
Pol eta inh-2 – qHTS for Inhibitors of Polymerase Eta: Confirmatory Assay for Cherry-picked Compounds. 64% of 2,600 active. Pol eta primer extension, TAMRA/BHQ fluorescence, 10 min. AID 720502, 2013. Potency, µM, actives largely listed as inhibitors. shares compounds with Pol eta inh-1
FEN1 inh-2 – qHTS Assay for the Inhibitors of FEN1: Confirmatory Assay for Cherry-picked Compounds. AID 720498, 2013. 79% of 880 active. FEN1 flap cleavage, TAMRA/BHQ2 fluorogenic DNA substrate. shares compounds with FEN1 inh-1. Potency, µM, hits mostly inhibitors; further: nearly all actives have a fitted effect of over 60% in size
WRN helicase inh-2 – qHTS for Inhibitors of WRN Helicase: Confirmatory Assay for Cherry-picked Compounds | shares compounds with WRN helicase inh-1 | WRN helicase DNA unwinding, fluorescence kinetic | Potency, µM (series often up to 57.1 µM), for inactives: at the top dose activity, negative = inhibition, actives largely listed as inhibitors | 63% of 610 active; further: nearly all actives have a fitted effect of over 65% in size
TO DNA binding – qHTS for Inhibitors of WRN Helicase: Thiazole Orange DNA Binding Counterscreen | shares compounds with WRN helicase inh-1 | thiazole orange DNA binding displacement, fluorescence | Potency, µM (titrated, usually from 57.1 µM), for inactives: at the top dose activity change, negative = inhibition, hits mostly inhibitors | 10% of 610 active | AID 720499, 2013;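 further: drop in dye fluorescence marks compound binding to DNA; on the % scale 0 is the no-effect control and ±100 the full control effect; nearly all actives have a fitted effect of over 60% in size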
BLM helicase inh – qHTS for Inhibitors of WRN Helicase: BLM Helicase Counterscreen for WRN Inhibitors | shares compounds with WRN helicase inh-1 | Recombinant BLM helicase DNA unwinding, red fluorescence | Potency, µM (doses to about 57.1 µM), for inactives: at the highest dose activity change, negative = inhibition, actives largely listed as inhibitors | 60% of 610 active | AID 720503, 2013; further: nearly all actives have a fitted effect of over 60% in size
Numbers without * were called inactive; ? = inconclusive; · = no result given; [ ] = dose if it differs, or a comment. The call rests on the fitted dose curve; in most records, active means well fitted curve in the direction sought with a large enough effect; inconclusive means small, poorly fitted or top-dose-only effect, or another doubt; inactive means no such curve, though single readings can be large; an effect the other way counts as inactive or inconclusive. Potency means the concentration at half of the fitted maximal effect.

SMILES | WRN helicase inh-1 | POLB inh | Pol kappa inh-1 | POLI inh | Pol eta inh-1 | FEN1 inh-1 | Pol iota confirm | Pol kappa inh-2 | Pol eta inh-2 | FEN1 inh-2 | WRN helicase inh-2 | TO DNA binding | BLM helicase inh | others
O=C1CCCC2=C1C(c1ccco1)Nc1ccc3ccccc3c12 (stereo not drawn) | 18µM* | 6.3µM* | 28µM* | 6.3µM* | 2µM* | 50µM* | 7.5* | · | 19* | 76* | 15µM* | -28% | 3µM* | TbPGK inh=15µM*
Oc1ccc(/C=N/N=C/c2ccc(O)c(O)c2)cc1O | 0.75µM* | 0.45µM* | 0.89µM* | 1.3µM* | 0.71µM* | ? | 6.7* | 4.7* | 4.3* | · | 0.61µM* | -16% | 1.1µM* | TbPGK inh=1.3µM*
Cc1cc(C)cc(-n2c(SCC(N)=O)nc3c([nH]c4ccccc43)c2=O)c1 | · | -15% | -4%[60.1 µM] | -2% | -20% | -12% | · | · | · | · | · | · | ·
CCCC(=O)NC1=C(Cl)C(=O)c2ccccc2C1=O | 25µM* | · | -6% | 6.3µM* | ? | -33% | 67* | · | · | · | -17% | 4.8µM* | 24µM*
O=C(O)c1ccc2c(c1)C(=O)/C(=C\c1ccco1)C2=O | 25µM* | 2.2µM* | 8.9µM* | 6.3µM* | 3.5µM* | ? | 30* | 2.7* | 8.5* | 27* | ? | 22µM* | -10%
COc1ccc(OC)c(N2C(=O)[C@@H]3C(c4ccccc4Cl)=NO[C@@H]3C2=O)c1 | 40µM* | -88% | 20µM* | 3.5µM* | 1.3µM* | 50µM* | 17* | · | 17* | · | 22µM* | ? | 17µM* | TbPGK inh=5.8µM*
O=C(CSc1nc2ccccc2nc1Cc1ccccc1)N1CCc2ccccc21 | · | -25% | -7%[60.1 µM] | 19% | -16% | -2% | · | · | · | · | · | · | ·
COc1ccc(NC(=S)NC(=O)/C=C/c2ccco2)cc1 | -12% | ? | -14% | 72% | -14% | -3% | · | · | · | · | · | · | ·
COc1ccccc1CNC(=O)COC(=O)c1cc(-c2ccco2)nc2ccccc12 | 35µM* | 5µM* | 22µM* | 7.1µM* | 14µM* | 50µM* | 21* | 15* | 24* | · | 19µM* | ? | 17µM*
COc1ccc(C)cc1NC(=O)Cn1c(=O)ccc2cc(S(=O)(=O)N3CCC(C)CC3)ccc21 | · | 0% | -4%[60.1 µM] | 19% | -30% | -6% | · | · | · | · | · | · | ·
COc1ccc(CCNC(=O)CCCn2nc(C)c3sc4ccccc4c3c2=O)c(OC)c1 | · | -18% | -21% | ? | -5% | -9% | · | · | · | · | · | · | ·
CCc1ccc(C(=O)c2cn(CC(=O)Nc3cccc(OC)c3)c3ccc(OC)cc3c2=O)cc1 | · | 8.9µM* | 89µM* | 13µM* | 40µM* | 40µM* | 8.4* | · | ? | 67* | 19µM* | -6% | 4.3µM*
CN(CC(=O)Nc1ccccc1Cl)C(=O)c1cccc(-n2cccc2)c1 | -1% | · | -13% | -8% | -7% | -2% | · | · | · | · | · | · | ·
COc1cc(-c2cc(=O)c3c(O)c(OC)c(OC)c(O)c3o2)ccc1O | ? | 7.1µM* | 25µM* | ? | 7.1µM* | ? | 7.5* | · | 27* | 34* | · | · | ·
